# Measurements: PubChem BioAssay (NCATS)
# Inconclusive results are not listed. The source made the active and inactive calls. The call rests on the fitted dose curve; in most records, active means well fitted inhibition curve with a large enough effect; inconclusive means small, poorly fitted or top-dose-only effect; inactive means flat fitted curve, though single readings scatter.
# Tested on: CP286
# Assay: qHTS profiling for inhibitors of Plasmodium falciparum proliferation (AID 504749); further: nearly all actives have a fitted effect of over 60% in size;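 on activity, negative = inhibition: 0% = DMSO vehicle and full inhibition = artemisinin control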
# Conditions: P. falciparum in erythrocytes, SYBR Green DNA, 72 h; series mostly up to 28.7 µM; activity, negative = inhibition: at the top concentration
# Outline: (§1)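 In a 72 h erythrocytic culture (37 C, humidified, 5% CO2) at 2.5% hematocrit and 0.3% starting parasitemia, compounds were tested; SYBR Green I in detergent lysis buffer stained parasite DNA overnight.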
# Potency means the concentration at half of the fitted maximal effect.
SMILES,"activity, negative = inhibition",Potency
CC(=O)O[C@H]1CC[C@H]2[C@@H]3CCC4=CC(=O)CCC4=C3C=C[C@]12C,0.287% (inactive),
CC[N+](C)(CC)CCOC(=O)C(O)(c1ccccc1)c1ccccc1,-5.7% (inactive),
O=C1C2CC=CCC2C(=O)N1SC(Cl)(Cl)Cl (configuration not stated),-0.25% (inactive),
[O]=[Cd],0.237% (inactive),
[O]=[Cr](=[O])([OH])[O][Cr](=[O])(=[O])[OH],,inactive
ClC=C(Cl)Cl,0.698% (inactive),
CCC(C)(S(=O)(=O)CC)S(=O)(=O)CC,-2.2% (inactive),
C[CH2][Hg][S]c1ccccc1C(=O)O,,1.41 µM (active)
C[C@]12CCC(=O)C[C@@H]1CC[C@@H]1[C@@H]2CC[C@]2(C)[C@@H](O)CC[C@@H]12,0.602% (inactive),
CNC(C)C(O)c1ccc(O)cc1 (configuration not stated),0.0966% (inactive),
ClCC1CO1 (configuration not stated),0.91% (inactive),
CCNC(C)Cc1cccc(C(F)(F)F)c1 (configuration not stated),-3.25% (inactive),
CN1C2CCC1CC(OC(c1ccccc1)c1ccc(Cl)cc1)C2 (configuration not stated),,5.01 µM (active)
COC([CH2][Hg])CNC(=O)c1ccccc1OCC(=O)O (configuration not stated),0.91% (inactive),
CCON=O,-1.2% (inactive),
Clc1ccccc1Cl,0.207% (inactive),
CCC(N)Cc1c[nH]c2ccccc12 (configuration not stated),0.969% (inactive),
O[C@H]1[C@H]2[C@H](O)CCCN2C[C@H]1O,0.396% (inactive),
C[N+]1(C)C2CCC1CC(OC(=O)c1c[nH]c3ccccc13)C2 (configuration not stated),-3.06% (inactive),
Clc1ccc(Cl)cc1,-0.237% (inactive),

SMILES,"activity, negative = inhibition",Potency
CC(C)(O)C1C2OC(=O)C1C1(O)CC3OC34C(=O)OC2C14C (configuration not stated),0.908% (inactive),
O=[N+]([O-])C(Br)(CO)CO,-0.786% (inactive),
CC(C)Nc1ccc(Nc2ccccc2)cc1,,8.91 µM (active)
FC(F)OC(F)(F)C(F)Cl (configuration not stated),0.898% (inactive),
CC(=O)OO,0.385% (inactive),
CN1c2ccccc2C(NCCCCCCC(=O)O)c2ccc(Cl)cc2S1(=O)=O (configuration not stated),-3.14% (inactive),
CCCC(C)C1(CC)C(=O)NC(=O)NC1=O (configuration not stated),-0.506% (inactive),
C=CCN1CCC23c4c5ccc(O)c4O[C@H]2C(=O)CC[C@@]3(O)C1C5 (some centres not stated),-0.191% (inactive),
ClC(Cl)(Cl)Cl,0.356% (inactive),
Oc1cc(Cl)c(Cl)cc1Cl,1.33% (inactive),
O=CC=O,-0.919% (inactive),
CCCC(C)(COC(N)=O)COC(=O)NC1CC1 (configuration not stated),-0.665% (inactive),
N#CN,-0.208% (inactive),
O=C(CS(=O)C(c1ccccc1)c1ccccc1)NO (configuration not stated),-8.59% (inactive),
ClC1C(Cl)C(Cl)C(Cl)C(Cl)C1Cl (configuration not stated),-0.563% (inactive),
O=Cc1ccco1,-0.83% (inactive),
O=S(=O)(O)c1cc(O)ccc1O,0.77% [at 12.8 µM] (inactive),
CCCCNCC(O)c1ccc(O)cc1 (configuration not stated),0.473% (inactive),
O=C1CCCCC1CN1CCCCC1 (configuration not stated),-9.71% (inactive),

# Tested on: CP291
# Assay: as above
# Conditions: P. falciparum in erythrocytes, SYBR Green DNA, 72 h; series mostly up to 28.7 µM; activity, negative = inhibition: at the top concentration
# Outline: as §1
SMILES,"activity, negative = inhibition",Potency
CC(=O)O[C@H]1CC[C@H]2[C@@H]3CCC4=CC(=O)CCC4=C3C=C[C@]12C,-8.75% (inactive),
CC[N+](C)(CC)CCOC(=O)C(O)(c1ccccc1)c1ccccc1,-0.77% (inactive),
O=C1C2CC=CCC2C(=O)N1SC(Cl)(Cl)Cl (configuration not stated),-8.81% (inactive),
[O]=[Cd],12.7% (inactive),
[O]=[Cr](=[O])([OH])[O][Cr](=[O])(=[O])[OH],-2.96% (inactive),
ClC=C(Cl)Cl,3.08% (inactive),
CCC(C)(S(=O)(=O)CC)S(=O)(=O)CC,-7.51% (inactive),
C[CH2][Hg][S]c1ccccc1C(=O)O,,3.79 µM (active)
C[C@]12CCC(=O)C[C@@H]1CC[C@@H]1[C@@H]2CC[C@]2(C)[C@@H](O)CC[C@@H]12,8.04% (inactive),
CNC(C)C(O)c1ccc(O)cc1 (configuration not stated),-1.85% (inactive),
ClCC1CO1 (configuration not stated),1.17% (inactive),
CCNC(C)Cc1cccc(C(F)(F)F)c1 (configuration not stated),-7.59% (inactive),
CN1C2CCC1CC(OC(c1ccccc1)c1ccc(Cl)cc1)C2 (configuration not stated),,12 µM (active)
COC([CH2][Hg])CNC(=O)c1ccccc1OCC(=O)O (configuration not stated),0.0167% (inactive),
CCON=O,10.1% (inactive),
Clc1ccccc1Cl,-10.3% (inactive),
CCC(N)Cc1c[nH]c2ccccc12 (configuration not stated),-0.618% (inactive),
O[C@H]1[C@H]2[C@H](O)CCCN2C[C@H]1O,12.1% (inactive),
C[N+]1(C)C2CCC1CC(OC(=O)c1c[nH]c3ccccc13)C2 (configuration not stated),-8.74% (inactive),
Clc1ccc(Cl)cc1,-6.53% (inactive),

SMILES,"activity, negative = inhibition",Potency
CC(C)(O)C1C2OC(=O)C1C1(O)CC3OC34C(=O)OC2C14C (configuration not stated),0.55% (inactive),
O=[N+]([O-])C(Br)(CO)CO,-6.31% (inactive),
CC(C)Nc1ccc(Nc2ccccc2)cc1,,15.1 µM (active)
FC(F)OC(F)(F)C(F)Cl (configuration not stated),-1.74% (inactive),
CC(=O)OO,0.46% (inactive),
CN1c2ccccc2C(NCCCCCCC(=O)O)c2ccc(Cl)cc2S1(=O)=O (configuration not stated),-0.789% (inactive),
CCCC(C)C1(CC)C(=O)NC(=O)NC1=O (configuration not stated),-0.747% (inactive),
C=CCN1CCC23c4c5ccc(O)c4O[C@H]2C(=O)CC[C@@]3(O)C1C5 (some centres not stated),-5.52% (inactive),
ClC(Cl)(Cl)Cl,0.971% (inactive),
Oc1cc(Cl)c(Cl)cc1Cl,-3.02% (inactive),
O=CC=O,-5.15% (inactive),
CCCC(C)(COC(N)=O)COC(=O)NC1CC1 (configuration not stated),-6.88% (inactive),
N#CN,-0.272% (inactive),
O=C(CS(=O)C(c1ccccc1)c1ccccc1)NO (configuration not stated),-4.46% (inactive),
ClC1C(Cl)C(Cl)C(Cl)C(Cl)C1Cl (configuration not stated),-8.82% (inactive),
O=Cc1ccco1,-5.97% (inactive),
O=S(=O)(O)c1cc(O)ccc1O,-9.6% [at 12.8 µM] (inactive),
CCCCNCC(O)c1ccc(O)cc1 (configuration not stated),9.63% (inactive),
O=C1CCCCC1CN1CCCCC1 (configuration not stated),-4.69% (inactive),

# Tested on: CP297
# Assay: as above
# Conditions: P. falciparum in erythrocytes, SYBR Green DNA, 72 h; series mostly up to 28.7 µM; activity, negative = inhibition: at the top concentration
# Outline: as §1
SMILES,"activity, negative = inhibition",Potency
CC(=O)O[C@H]1CC[C@H]2[C@@H]3CCC4=CC(=O)CCC4=C3C=C[C@]12C,6.43% (inactive),
CC[N+](C)(CC)CCOC(=O)C(O)(c1ccccc1)c1ccccc1,-5.68% (inactive),
O=C1C2CC=CCC2C(=O)N1SC(Cl)(Cl)Cl (configuration not stated),1.75% (inactive),
[O]=[Cd],-0.815% (inactive),
[O]=[Cr](=[O])([OH])[O][Cr](=[O])(=[O])[OH],,inactive
ClC=C(Cl)Cl,-4.96% (inactive),
CCC(C)(S(=O)(=O)CC)S(=O)(=O)CC,2.9% (inactive),
C[CH2][Hg][S]c1ccccc1C(=O)O,,1.69 µM (active)
C[C@]12CCC(=O)C[C@@H]1CC[C@@H]1[C@@H]2CC[C@]2(C)[C@@H](O)CC[C@@H]12,1.33% (inactive),
CNC(C)C(O)c1ccc(O)cc1 (configuration not stated),0.297% (inactive),
ClCC1CO1 (configuration not stated),-2.47% (inactive),
CCNC(C)Cc1cccc(C(F)(F)F)c1 (configuration not stated),-10% (inactive),
CN1C2CCC1CC(OC(c1ccccc1)c1ccc(Cl)cc1)C2 (configuration not stated),,8.49 µM (active)
COC([CH2][Hg])CNC(=O)c1ccccc1OCC(=O)O (configuration not stated),-1.62% (inactive),
CCON=O,5.35% (inactive),
Clc1ccccc1Cl,-10.1% (inactive),
CCC(N)Cc1c[nH]c2ccccc12 (configuration not stated),0.661% (inactive),
O[C@H]1[C@H]2[C@H](O)CCCN2C[C@H]1O,-0.497% (inactive),
C[N+]1(C)C2CCC1CC(OC(=O)c1c[nH]c3ccccc13)C2 (configuration not stated),1.91% (inactive),
Clc1ccc(Cl)cc1,1.19% (inactive),

SMILES,"activity, negative = inhibition",Potency
CC(C)(O)C1C2OC(=O)C1C1(O)CC3OC34C(=O)OC2C14C (configuration not stated),-16.5% (inactive),
O=[N+]([O-])C(Br)(CO)CO,-5.48% (inactive),
CC(C)Nc1ccc(Nc2ccccc2)cc1,,4.78 µM (active)
FC(F)OC(F)(F)C(F)Cl (configuration not stated),1.46% (inactive),
CC(=O)OO,0.983% (inactive),
CN1c2ccccc2C(NCCCCCCC(=O)O)c2ccc(Cl)cc2S1(=O)=O (configuration not stated),-10.8% (inactive),
CCCC(C)C1(CC)C(=O)NC(=O)NC1=O (configuration not stated),-4.21% (inactive),
C=CCN1CCC23c4c5ccc(O)c4O[C@H]2C(=O)CC[C@@]3(O)C1C5 (some centres not stated),0.93% (inactive),
ClC(Cl)(Cl)Cl,-2.96% (inactive),
Oc1cc(Cl)c(Cl)cc1Cl,2.09% (inactive),
O=CC=O,-1.86% (inactive),
CCCC(C)(COC(N)=O)COC(=O)NC1CC1 (configuration not stated),3.85% (inactive),
N#CN,0.309% (inactive),
O=C(CS(=O)C(c1ccccc1)c1ccccc1)NO (configuration not stated),-4.68% (inactive),
ClC1C(Cl)C(Cl)C(Cl)C(Cl)C1Cl (configuration not stated),6.34% (inactive),
O=Cc1ccco1,6.23% (inactive),
O=S(=O)(O)c1cc(O)ccc1O,-3.14% [at 12.8 µM] (inactive),
CCCCNCC(O)c1ccc(O)cc1 (configuration not stated),5.22% (inactive),
O=C1CCCCC1CN1CCCCC1 (configuration not stated),-6.98% (inactive),
